# Source: PubChem
# G9a block = qHTS Assay for Inhibitors of Histone Lysine Methyltransferase G9a; Histone-lysine N-methyltransferase EHMT2 (Homo sapiens), Q96KQ7; G9a H3K9 monomethylation, AlphaScreen, 2 h; Potency, µM (titrated, usually from 102 µM), usual class: inhibitors; 350,000 tested, 8.8% active; note: nearly all actives have a fitted effect of over 75% in size
#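 Readings reflect AlphaScreen signal from monomethyl-H3K9 antibody detection. HMT at 20 nM; substrate b-H3K9 500 nM; cofactor SAM 20 uM; 2 h RT reaction; compounds tested as titrations in qHTS with 15 min preincubation.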
# BAZ2B inh = qHTS Assay for Inhibitors of BAZ2B; Bromodomain adjacent to zinc finger domain protein 2B (Homo sapiens), Q9UIF8; AlphaScreen BAZ2B-H3K14Ac peptide displacement; Potency, µM (top dose mostly 114 µM), hits mostly inhibitors; 360,000 tested, 4.4% active; AID 504333, 2011; note: nearly all actives have a fitted effect of over 60% in size
#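 Multi-concentration screen (max 110 uM) measuring displacement of acetylated histone H3 peptide from BAZ2B by AlphaScreen, using 50 nM protein, 50 nM peptide and 10 ug/mL streptavidin donor plus Ni-chelate acceptor beads.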
# JMJD2A Tudor = qHTS Assay for Inhibitors of JMJD2A-Tudor Domain; Lysine-specific demethylase 4A (Homo sapiens), O75164; AlphaScreen JMJD2A-Tudor / H3K4me3 peptide binding; Potency, µM (doses to about 114 µM), hits mostly inhibitors; 390,000 tested, 4.4% active; AID 504339, 2011; note: nearly all actives have a fitted effect of over 50% in size
# HP1b binding inh = HTS for Inhibitors of HP1-beta Chromodomain Interactions with Methylated Histone Tails; Chromobox protein homolog 1 (Homo sapiens), P83916; AlphaScreen HP1-beta / biotin-H3K9me3 peptide binding; Potency, µM (titrated, usually from 114 µM), most hits filed as inhibitors; 390,000 tested, 0.56% active; AID 540317, 2011; note: nearly all actives have a fitted effect of over 70% in size
#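 AlphaScreen: HP1-beta (50 nM) preformed 30 min with biotin-H3(1-18)K9me3 peptide (50 nM) in PBS pH 7.4, 0.01% Tween-20. Compound added for 30 min at RT, then streptavidin donor/nickel chelate acceptor beads (10 ug/mL) for 30 min.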
# PLK1 PBD inh = qHTS for Inhibitors of PLK1-PDB (polo-like kinase 1 - polo-box domain): Primary Screen; Potency, µM, actives largely listed as inhibitors; 360,000 tested, 2.8% active; Serine/threonine-protein kinase PLK1 (Homo sapiens), P53350; Plk1 PBD binding of FITC phosphopeptide, fluorescence polarization; AID 720504, 2013; note: series mostly up to about 57 µM; nearly all actives have a fitted effect of over 65% in size
# Target sequence (P53350 whole entry, looked up, the tested form may be a part): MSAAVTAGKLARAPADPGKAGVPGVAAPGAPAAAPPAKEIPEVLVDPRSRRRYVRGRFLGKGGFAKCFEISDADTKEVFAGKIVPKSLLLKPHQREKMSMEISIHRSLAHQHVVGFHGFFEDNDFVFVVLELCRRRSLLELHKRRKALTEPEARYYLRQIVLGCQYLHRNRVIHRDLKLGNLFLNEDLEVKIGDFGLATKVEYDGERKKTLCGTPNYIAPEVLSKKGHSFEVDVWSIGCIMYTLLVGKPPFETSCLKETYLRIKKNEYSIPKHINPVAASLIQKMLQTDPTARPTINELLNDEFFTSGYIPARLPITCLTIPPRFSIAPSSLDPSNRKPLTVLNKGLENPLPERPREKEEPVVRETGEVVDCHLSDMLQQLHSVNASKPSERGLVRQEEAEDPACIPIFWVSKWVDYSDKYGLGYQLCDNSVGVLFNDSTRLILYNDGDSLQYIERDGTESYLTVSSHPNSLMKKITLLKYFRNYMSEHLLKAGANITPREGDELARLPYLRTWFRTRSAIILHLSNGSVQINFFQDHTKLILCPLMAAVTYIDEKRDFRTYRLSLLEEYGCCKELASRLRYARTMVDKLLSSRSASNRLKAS
# PI5P4Ka inh = qHTS for Inhibitors of phosphatidylinositol 5-phosphate 4-kinase (PI5P4K); max response, %; PI5P4Kalpha enzyme, ADP-Glo luminescence, 60 min; active compounds read low; 330,000 tested, 1.2% active; active = max response of -50% or lower; inconclusive = between -30% and -50%; inactive = -30% or higher; note: value at the top dose of about 77 µM
#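 Luminescence from ADP-Glo served as readout of PI5P4Kalpha activity in a qHTS format. Reaction: enzyme, substrate, compound, ATP at 5 microM final, 60 min at RT.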
# Numbers stand for hits; n = inactive; u = inconclusive; x = no result shown; [ ] = remark or other dose. In the library only some 12% were active in any assay of this set; here they are far more common. Unless noted, calls come from the whole dose curve; as a rule, active = well fitted curve in the direction sought with a large enough effect; inconclusive = small, poorly fitted or top-dose-only effect, or another doubt; inactive = no such curve, though single readings can be large; an effect the other way counts as inactive or inconclusive.
SMILES,G9a block,BAZ2B inh,JMJD2A Tudor,HP1b binding inh,PLK1 PBD inh,PI5P4Ka inh
O=C1C=C(N2CCCCC2)c2ccccc2C1=O,x,x,n,u,n,n
COc1ccc(-c2noc3c2-c2nc(-c4c(F)cccc4F)sc2CC3)cc1,32µM,n,n,n,n,n
C=C(C)COc1ccc2c(CC)cc(=O)oc2c1,n,n,20µM,n,13.4µM,n
CCOC(=O)N1CCN(c2c(NCCCN(CC)c3cccc(C)c3)c(=O)c2=O)CC1,14µM,n,n,n,n,x
CCCC(=O)Nc1ccc(NC(=O)c2ccccc2OC)cn1,n,n,n,n,n,n
O=C(C1CCN(c2ncnc3c2nc2n3CCCCC2)CC1)N1CCN(c2cccc(Cl)c2)CC1,n,31.6µM,u,n,n,n
Cc1ccc(-c2nc3scc(CCNS(=O)(=O)c4ccc(C)c(C)c4)n3n2)cc1,n,n,n,n,x,x
Cc1ccc2c(c1)-c1onc(C(=O)N(C)c3cccc(C(F)(F)F)c3)c1CO2,n,n,n,n,x,x
CC1=C(C(=O)O)N2C(=O)C(NC(=O)c3nn(C)c(C)c3Cl)C2SC1 (stereo not drawn),8.91µM,n,u,n,u,u
COc1ccc(NC(=O)/C=C/c2ccccc2[N+](=O)[O-])c(OC)c1,n,n,n,u,n,n
O=C(CN1CCN(c2ncccn2)CC1)NCc1ccc2c(c1)OCO2,n,n,n,n,n,n
CCOC(=O)c1cc2c(=O)n3ccccc3nc2n(C)c1=NC(=O)c1c(-c2ccccc2Cl)noc1C,n,n,n,n,x,x
COc1ccc(CNC(=O)C2CCCN(c3nnc(C)c4c(C)n(-c5ccc(C)cc5)nc34)C2)cc1 (stereo not drawn),n,n,n,n,x,x
CN(C)CCCN(C(=O)COc1ccccc1)c1nc2cc3c(cc2s1)OCO3,50µM,n,n,n,n,n
COc1cc(OC)c(OC)cc1/C=N/NC(=O)c1cnccn1,n,n,u,n,n,n
Cc1sc2ncnc(SCC(=O)N3CCCC3)c2c1C,u,n,n,n,n,n
Cc1oc2cc(O)ccc2c(=O)c1-c1nncn1-c1ccccc1,n[12.7 µM],n,n,n,29.9µM,u
Cc1ccc(-c2nnc3ccc(SC(C)C(=O)O)nn23)cc1 (stereo not drawn),3.5µM,n,40µM,u,u,u
CCCCC[C@@H](C)N1C[C@@H](COCc2ccccc2)Oc2cc(N3CCC[C@@H]3COC)ccc2S1(=O)=O,x,x,x,x,n,n
COc1ccc(O)c(C2Nc3ccccc3C(=O)N2Cc2ccccc2)c1 (stereo not drawn),x,x,79µM,x,x,x
O=[N+]([O-])c1cccc(-c2ccc(/C=N/NC(=S)Nc3ccccc3)o2)c1,n,n,n,n,n,n
COc1ccc(C)cc1NS(=O)(=O)c1ccc2c(c1)CCCN2C(C)=O,n,n,n,n,x,x
CCn1cc(C(=O)NCCCOC)c(=O)c2cc(S(=O)(=O)N3CCc4ccccc4C3)ccc21,n,x,n,n,x,x
O=C(COC(=O)/C=C/c1ccccc1)Nc1cccnc1Cl,50µM,n,n,n,n,n
COCCN1CC(=O)N2C(c3cccc(OC)c3)c3[nH]c4ccccc4c3C[C@H]2C1=O (stereo partly drawn),n[0.501 µM],n,n,n,n,n
SMILES,G9a block,BAZ2B inh,JMJD2A Tudor,HP1b binding inh,PLK1 PBD inh,PI5P4Ka inh
O=C(CNC(=O)N1CC(=O)Nc2ccccc21)NCCc1cccc(F)c1,x,n,n,n,n,n
O=C(c1csc(Nc2ccccc2Cl)n1)N1CCCC1,u,n,n,n,n,n
Cc1cc(C(=O)COC(=O)C2=COCCO2)c(C)n1-c1cccc(F)c1,56µM,u,n,n,n,n
O=C(/C=C\Nc1ccc2c(c1)OCO2)c1ccc2c(c1)OCO2,n,n,u,n,11µM,-59
COc1cc(-c2cc(C(=O)Nc3cc(S(=O)(=O)N4CCOCC4)ccc3C)c3ccccc3n2)cc(OC)c1OC,u,n,n,n,n,n
COc1ccc(-c2ccc(-c3nc4c(c(=O)[nH]c(=O)n4Cc4ccccc4)n3C)o2)c([N+](=O)[O-])c1,u,u,n,n,n,n
CCN1CCN(c2cc(C)c3cc(NC(=O)/C=C/c4ccc(C)cc4)ccc3n2)CC1,n,n,n,n,x,x
O=C(N/N=C(\c1ccccc1)c1cccnc1)c1cc(O)ccc1O,10µM,n,x,x,x,x
Cn1c(NC2=NC3(CCCC3)C3=C(CCCC3=O)N2)nc2ccccc21,x,x,n,x,x,x
Cc1ccc(S(=O)(=O)N2CCN(c3nn(C)c(=O)n(C)c3=O)CC2)cc1C,n[12.7 µM],n,n,n,n,n
Cc1cc2nc(N3C(=O)CNC3=S)sc2cc1C,n,44.7µM,n,n,n,n
COc1ccc(C(=O)Nc2ccncc2)cc1OC,n[12.7 µM],n,n,n,n,x
CC(=O)Nc1ccc(SCC(=O)NC(=O)c2ccc(S(=O)(=O)N(C)C)cc2)cc1,x,x,n,n,11µM,n
COc1ccc(-c2nnc(SCC(=O)Nc3ccc(Cl)cc3)n2C)cc1,n,n,n,n,n,x
O=C(O)C1CCCCC1C(=O)Nc1ccc(S(=O)(=O)N2CCOCC2)cc1 (stereo not drawn),x,x,56.2µM,n,n,n
Cc1ccccc1S(=O)(=O)Nc1nc2ccccc2nc1N1CCc2ccccc2C1,u,n,n,n,u,n
COc1ccc([C@H]2N[C@]3(CCCN(Cc4cccn4C)C3=O)[C@H]3C(=O)N(Cc4ccccc4)C(=O)[C@@H]23)cc1,x,x,x,x,n,n
COc1cc(OC)c(OC)cc1/C=N/n1c(COc2ccccc2)n[nH]c1=S,u,n,18µM,u,27µM,n
CCCCN(C)C(=O)c1nc2ccccn2c1CN1CCN(c2ccccn2)CC1,x,n,n,n,u,n
O=C(CSc1nc2ncc(Br)cc2[nH]1)c1cccc([N+](=O)[O-])c1,44.7µM,n,n,n,n,n
Cc1ccc(COc2ccc(/C=N/O)cc2)cc1,n,n,n,n,n,n
